# Measurements: paper PMC7862700, “An all-to-all approach to the identification of sequence-specific readers for epigenetic DNA modifications on cytosine”
# Assays:
# Assay in all cases: DAPPL (digital affinity profiling via proximity ligation, sequencing); 10 mM Tris-HCl pH 7.5, 50 mM NaCl, 1 mM DTT, 4% glycerol, room temperature, 30 min; GST-TFs on glutathione beads, 16-mer random dsDNA library, 0.1% formaldehyde crosslink after washing; high values mean tight binding
# [1] = target: T1, FEV (Homo sapiens, UniProt Q99581 1-238); settings: protein: recombinant; tags: N-terminal GST; dsDNA, one strand shown
# T1 sequence: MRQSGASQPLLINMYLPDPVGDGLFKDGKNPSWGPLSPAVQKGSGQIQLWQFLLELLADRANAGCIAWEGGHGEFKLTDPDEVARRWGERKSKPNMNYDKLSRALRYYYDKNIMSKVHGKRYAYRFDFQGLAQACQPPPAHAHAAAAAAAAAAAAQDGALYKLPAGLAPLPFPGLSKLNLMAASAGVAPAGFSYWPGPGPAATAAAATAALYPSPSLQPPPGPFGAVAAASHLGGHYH
# Outline: (§1)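 Pools of DNA-barcoded human transcription factors, expressed in yeast as GST fusions on glutathione beads and combined with a tag-only sample, were incubated with 200 nmole of a 16-mer random double-stranded DNA library. Incubation took 30 min at room temperature in Tris/NaCl/DTT/glycerol buffer and was followed by washing, 0.1% formaldehyde crosslinking, proximity ligation (BsaI/T4 ligase, 1 h, 37 °C), PCR amplification and sequencing on an Illumina NextSeq500. Binding signal is the ratio of a hexamer's read frequency for a factor to its frequency for the tag-only sample.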
# [2] = target: ETV5 (Homo sapiens, UniProt P41161 1-510); settings: protein: recombinant; tags: N-terminal GST; dsDNA, one strand shown
# Outline: as §1
# [3] = target: HSF1 (Homo sapiens, UniProt Q00613 1-529); settings: protein: recombinant; tags: N-terminal GST; chain copies: 3; dsDNA, one strand shown
# Outline: as §1
# [4] = target: T2, SPIC (Homo sapiens, UniProt Q8N5J4 1-248); settings: protein: recombinant; tags: N-terminal GST; dsDNA, one strand shown
# T2 sequence: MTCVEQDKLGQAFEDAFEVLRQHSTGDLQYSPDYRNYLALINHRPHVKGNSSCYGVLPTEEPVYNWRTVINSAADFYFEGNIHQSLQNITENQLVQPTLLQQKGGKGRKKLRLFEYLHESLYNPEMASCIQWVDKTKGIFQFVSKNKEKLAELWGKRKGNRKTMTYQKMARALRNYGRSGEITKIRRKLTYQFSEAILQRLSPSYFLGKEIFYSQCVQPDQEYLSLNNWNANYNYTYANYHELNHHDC
# Outline: as §1
# [5] = target: ELF4 (Homo sapiens, UniProt Q99607 1-663); settings: protein: recombinant; tags: N-terminal GST; dsDNA, one strand shown
# Outline: as §1
# [6] = target: T3, ELK4 (Homo sapiens, UniProt P28324-2 1-405); settings: protein: recombinant; tags: N-terminal GST; dsDNA, one strand shown
# T3 sequence: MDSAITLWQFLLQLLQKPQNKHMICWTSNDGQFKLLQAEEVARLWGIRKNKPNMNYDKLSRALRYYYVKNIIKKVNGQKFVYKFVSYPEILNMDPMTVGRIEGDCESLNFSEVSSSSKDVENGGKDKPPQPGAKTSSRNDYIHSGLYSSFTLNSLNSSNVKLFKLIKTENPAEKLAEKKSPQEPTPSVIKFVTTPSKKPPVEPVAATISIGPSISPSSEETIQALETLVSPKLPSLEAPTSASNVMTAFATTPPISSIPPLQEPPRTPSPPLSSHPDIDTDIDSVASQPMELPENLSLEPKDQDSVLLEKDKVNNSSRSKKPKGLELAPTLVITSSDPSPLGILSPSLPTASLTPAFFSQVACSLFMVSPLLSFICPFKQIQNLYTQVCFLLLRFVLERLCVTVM
# Outline: as §1
# [7] = target: T4, ETV2 (Homo sapiens, UniProt O00321 1-342); settings: protein: recombinant; tags: N-terminal GST; dsDNA, one strand shown
# T4 sequence: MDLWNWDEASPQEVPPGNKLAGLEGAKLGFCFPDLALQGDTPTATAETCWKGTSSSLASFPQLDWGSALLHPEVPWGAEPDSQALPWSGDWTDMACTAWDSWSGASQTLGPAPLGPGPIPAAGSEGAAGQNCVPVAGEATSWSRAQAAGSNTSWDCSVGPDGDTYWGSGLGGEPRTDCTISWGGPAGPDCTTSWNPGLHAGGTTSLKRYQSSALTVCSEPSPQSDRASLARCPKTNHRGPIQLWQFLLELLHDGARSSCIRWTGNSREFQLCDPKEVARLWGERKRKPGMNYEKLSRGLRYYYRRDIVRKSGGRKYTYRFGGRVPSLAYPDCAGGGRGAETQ
# Outline: as §1
# [8] = target: T5, ELF3 (Homo sapiens, UniProt P78545 1-371); settings: protein: recombinant; tags: N-terminal GST; dsDNA, one strand shown
# T5 sequence: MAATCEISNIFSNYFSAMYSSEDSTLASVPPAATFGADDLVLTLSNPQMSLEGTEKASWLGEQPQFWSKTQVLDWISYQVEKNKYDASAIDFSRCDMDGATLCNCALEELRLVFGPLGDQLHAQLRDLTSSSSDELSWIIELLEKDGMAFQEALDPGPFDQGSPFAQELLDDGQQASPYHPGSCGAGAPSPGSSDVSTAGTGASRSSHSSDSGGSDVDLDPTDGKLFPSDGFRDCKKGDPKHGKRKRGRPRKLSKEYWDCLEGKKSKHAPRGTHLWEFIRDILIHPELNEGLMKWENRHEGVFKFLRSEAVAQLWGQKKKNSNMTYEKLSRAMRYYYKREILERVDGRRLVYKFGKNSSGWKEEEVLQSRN
# Outline: as §1
# [9] = target: CRX (Homo sapiens, UniProt O43186 1-299); settings: protein: recombinant; tags: N-terminal GST; dsDNA, one strand shown
# Outline: as §1
# [10] = target: ETV1 (Homo sapiens, UniProt P50549 1-477); settings: protein: recombinant; tags: N-terminal GST; dsDNA, one strand shown
# Outline: as §1
# [11] = target: T6, ERF (Homo sapiens, UniProt P50548 1-548); settings: protein: recombinant; tags: N-terminal GST; dsDNA, one strand shown
# T6 sequence: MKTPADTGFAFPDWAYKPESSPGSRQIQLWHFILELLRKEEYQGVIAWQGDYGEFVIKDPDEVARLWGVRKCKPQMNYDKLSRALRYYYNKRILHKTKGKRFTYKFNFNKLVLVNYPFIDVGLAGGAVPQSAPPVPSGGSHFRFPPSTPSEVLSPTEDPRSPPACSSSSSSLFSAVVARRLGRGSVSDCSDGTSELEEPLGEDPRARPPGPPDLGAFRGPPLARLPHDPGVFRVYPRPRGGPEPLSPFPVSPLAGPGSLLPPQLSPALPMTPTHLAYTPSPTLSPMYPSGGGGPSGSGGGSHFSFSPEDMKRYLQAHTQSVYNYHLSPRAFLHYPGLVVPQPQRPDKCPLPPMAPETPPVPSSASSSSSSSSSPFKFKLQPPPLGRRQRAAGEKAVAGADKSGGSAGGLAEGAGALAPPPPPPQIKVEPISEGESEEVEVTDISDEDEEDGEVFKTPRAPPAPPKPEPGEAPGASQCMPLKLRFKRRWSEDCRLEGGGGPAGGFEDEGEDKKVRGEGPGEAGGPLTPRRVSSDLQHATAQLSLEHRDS
# Outline: as §1
# [12] = target: T7, ETV3L (Homo sapiens, UniProt Q6ZN32 1-361); settings: protein: recombinant; tags: N-terminal GST; dsDNA, one strand shown
# T7 sequence: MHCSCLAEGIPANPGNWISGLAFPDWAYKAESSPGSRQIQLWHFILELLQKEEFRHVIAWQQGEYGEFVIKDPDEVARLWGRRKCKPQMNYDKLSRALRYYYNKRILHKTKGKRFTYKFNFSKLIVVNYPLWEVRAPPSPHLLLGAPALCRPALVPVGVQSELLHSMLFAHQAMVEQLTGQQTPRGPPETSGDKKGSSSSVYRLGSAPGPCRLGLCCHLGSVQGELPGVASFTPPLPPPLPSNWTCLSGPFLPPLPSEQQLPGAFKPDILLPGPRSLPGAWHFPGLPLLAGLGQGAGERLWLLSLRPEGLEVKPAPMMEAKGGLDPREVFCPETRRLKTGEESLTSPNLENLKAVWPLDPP
# Outline: as §1
# [13] = target: T8, ETS2 (Homo sapiens, UniProt P15036 1-469); settings: protein: recombinant; tags: N-terminal GST; dsDNA, one strand shown
# T8 sequence: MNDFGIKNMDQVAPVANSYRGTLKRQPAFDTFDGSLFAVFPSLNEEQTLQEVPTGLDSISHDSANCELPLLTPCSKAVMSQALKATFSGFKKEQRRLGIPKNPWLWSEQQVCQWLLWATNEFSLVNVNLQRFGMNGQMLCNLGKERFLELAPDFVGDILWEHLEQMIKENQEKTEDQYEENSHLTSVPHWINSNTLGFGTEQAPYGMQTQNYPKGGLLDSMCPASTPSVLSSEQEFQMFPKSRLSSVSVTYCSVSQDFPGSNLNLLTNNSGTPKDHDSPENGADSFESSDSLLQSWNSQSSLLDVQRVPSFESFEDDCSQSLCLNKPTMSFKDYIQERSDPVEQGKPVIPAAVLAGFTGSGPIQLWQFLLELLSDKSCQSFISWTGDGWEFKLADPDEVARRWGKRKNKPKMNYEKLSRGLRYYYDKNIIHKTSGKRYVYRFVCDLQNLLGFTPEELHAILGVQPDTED
# Outline: as §1
# [14] = target: T9, ETV7 (Homo sapiens, UniProt Q9Y603 1-341); settings: protein: recombinant; tags: N-terminal GST; dsDNA, one strand shown
# T9 sequence: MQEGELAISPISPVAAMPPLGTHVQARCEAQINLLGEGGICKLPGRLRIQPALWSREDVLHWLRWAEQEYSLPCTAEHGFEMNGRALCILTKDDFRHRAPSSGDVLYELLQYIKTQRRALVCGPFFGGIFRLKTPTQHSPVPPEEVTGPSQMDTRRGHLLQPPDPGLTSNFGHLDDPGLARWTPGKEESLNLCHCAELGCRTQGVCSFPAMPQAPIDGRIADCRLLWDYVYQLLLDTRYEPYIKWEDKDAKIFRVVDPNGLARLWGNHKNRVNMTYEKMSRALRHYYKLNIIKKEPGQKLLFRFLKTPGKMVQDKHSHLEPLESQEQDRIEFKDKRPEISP
# Outline: as §1
# [15] = target: T10, ELF5 (Homo sapiens, UniProt Q9UKW6-2 1-255); settings: protein: recombinant; tags: N-terminal GST; dsDNA, one strand shown
# T10 sequence: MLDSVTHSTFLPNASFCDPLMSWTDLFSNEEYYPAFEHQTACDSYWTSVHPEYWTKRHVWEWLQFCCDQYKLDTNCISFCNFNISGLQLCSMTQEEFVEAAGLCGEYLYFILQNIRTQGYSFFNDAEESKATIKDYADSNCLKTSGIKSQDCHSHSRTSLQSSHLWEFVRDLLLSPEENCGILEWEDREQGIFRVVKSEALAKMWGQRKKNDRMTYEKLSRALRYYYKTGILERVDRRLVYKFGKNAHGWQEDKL
# Outline: as §1
# [16] = target: T11, ETV3 (Homo sapiens, UniProt P41162-2 1-143); settings: protein: recombinant; tags: N-terminal GST; dsDNA, one strand shown
# T11 sequence: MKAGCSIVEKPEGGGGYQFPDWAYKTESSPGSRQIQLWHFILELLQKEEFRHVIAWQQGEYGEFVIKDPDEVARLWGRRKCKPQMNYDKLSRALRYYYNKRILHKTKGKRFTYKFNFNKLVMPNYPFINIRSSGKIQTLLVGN
# Outline: as §1
# [17] = target: ETV6 (Homo sapiens, UniProt P41212 1-452); settings: protein: recombinant; tags: N-terminal GST; dsDNA, one strand shown
# Outline: as §1
# [18] = target: T12, SPDEF (Homo sapiens, UniProt O95238 1-335); settings: protein: recombinant; tags: N-terminal GST; dsDNA, one strand shown
# T12 sequence: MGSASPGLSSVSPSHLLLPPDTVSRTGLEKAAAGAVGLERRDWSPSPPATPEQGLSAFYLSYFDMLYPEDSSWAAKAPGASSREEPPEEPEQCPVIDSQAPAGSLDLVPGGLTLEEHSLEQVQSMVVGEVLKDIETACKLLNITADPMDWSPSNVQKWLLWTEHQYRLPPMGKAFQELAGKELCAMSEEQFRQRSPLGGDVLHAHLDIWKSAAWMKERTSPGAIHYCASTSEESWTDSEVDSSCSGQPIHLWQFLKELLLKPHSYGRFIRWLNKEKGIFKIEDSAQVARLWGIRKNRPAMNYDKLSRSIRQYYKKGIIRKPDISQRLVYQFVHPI
# Outline: as §1
# ETV6, sequence (P41212 whole entry): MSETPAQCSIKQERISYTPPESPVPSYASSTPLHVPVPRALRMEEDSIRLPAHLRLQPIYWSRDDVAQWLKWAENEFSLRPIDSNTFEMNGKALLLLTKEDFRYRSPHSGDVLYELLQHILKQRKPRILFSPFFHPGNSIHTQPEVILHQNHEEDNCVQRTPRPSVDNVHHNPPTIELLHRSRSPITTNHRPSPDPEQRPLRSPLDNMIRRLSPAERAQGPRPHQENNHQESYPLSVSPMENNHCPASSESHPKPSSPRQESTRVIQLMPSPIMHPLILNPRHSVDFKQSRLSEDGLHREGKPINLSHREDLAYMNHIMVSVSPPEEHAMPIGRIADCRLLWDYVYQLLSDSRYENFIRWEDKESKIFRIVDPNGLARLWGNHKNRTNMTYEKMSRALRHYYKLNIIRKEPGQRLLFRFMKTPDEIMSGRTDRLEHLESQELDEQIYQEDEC
# ETV1, sequence (P50549 whole entry): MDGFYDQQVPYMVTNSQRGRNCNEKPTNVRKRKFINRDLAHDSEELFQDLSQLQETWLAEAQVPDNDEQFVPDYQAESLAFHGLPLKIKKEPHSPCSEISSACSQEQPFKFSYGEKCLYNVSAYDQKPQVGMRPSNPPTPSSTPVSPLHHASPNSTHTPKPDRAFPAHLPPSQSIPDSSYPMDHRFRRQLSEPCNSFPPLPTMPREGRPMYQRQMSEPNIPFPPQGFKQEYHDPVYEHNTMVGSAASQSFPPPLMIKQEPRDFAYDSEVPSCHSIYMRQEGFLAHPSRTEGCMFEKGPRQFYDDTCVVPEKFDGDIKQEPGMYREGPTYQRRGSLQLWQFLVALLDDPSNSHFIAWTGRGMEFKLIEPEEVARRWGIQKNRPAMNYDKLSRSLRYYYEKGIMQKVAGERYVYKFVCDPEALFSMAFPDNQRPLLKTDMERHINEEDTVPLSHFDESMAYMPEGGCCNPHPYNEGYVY
# CRX, sequence (O43186 whole entry): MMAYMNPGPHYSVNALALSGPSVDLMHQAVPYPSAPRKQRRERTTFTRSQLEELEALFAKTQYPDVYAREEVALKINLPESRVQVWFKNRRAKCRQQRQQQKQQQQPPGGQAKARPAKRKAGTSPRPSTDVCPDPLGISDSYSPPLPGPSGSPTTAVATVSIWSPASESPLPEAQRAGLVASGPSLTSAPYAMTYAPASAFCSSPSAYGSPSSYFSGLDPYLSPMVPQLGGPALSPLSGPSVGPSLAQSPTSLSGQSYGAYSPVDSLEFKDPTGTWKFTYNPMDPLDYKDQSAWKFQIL
# ETV5, sequence (P41161 whole entry): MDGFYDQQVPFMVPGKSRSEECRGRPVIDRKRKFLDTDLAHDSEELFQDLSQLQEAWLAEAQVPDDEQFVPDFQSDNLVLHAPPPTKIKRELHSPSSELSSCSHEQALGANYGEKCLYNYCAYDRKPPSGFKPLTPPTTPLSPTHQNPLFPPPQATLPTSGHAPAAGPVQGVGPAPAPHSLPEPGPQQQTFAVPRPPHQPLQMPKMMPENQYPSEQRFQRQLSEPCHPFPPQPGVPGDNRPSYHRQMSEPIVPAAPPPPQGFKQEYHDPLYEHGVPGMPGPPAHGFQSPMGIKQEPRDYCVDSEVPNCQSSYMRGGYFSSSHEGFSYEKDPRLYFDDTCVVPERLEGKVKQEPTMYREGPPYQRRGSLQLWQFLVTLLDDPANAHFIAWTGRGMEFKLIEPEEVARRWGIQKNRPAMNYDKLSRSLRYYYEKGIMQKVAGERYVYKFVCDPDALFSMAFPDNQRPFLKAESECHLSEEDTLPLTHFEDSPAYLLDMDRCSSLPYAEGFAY
# HSF1, sequence (Q00613 whole entry): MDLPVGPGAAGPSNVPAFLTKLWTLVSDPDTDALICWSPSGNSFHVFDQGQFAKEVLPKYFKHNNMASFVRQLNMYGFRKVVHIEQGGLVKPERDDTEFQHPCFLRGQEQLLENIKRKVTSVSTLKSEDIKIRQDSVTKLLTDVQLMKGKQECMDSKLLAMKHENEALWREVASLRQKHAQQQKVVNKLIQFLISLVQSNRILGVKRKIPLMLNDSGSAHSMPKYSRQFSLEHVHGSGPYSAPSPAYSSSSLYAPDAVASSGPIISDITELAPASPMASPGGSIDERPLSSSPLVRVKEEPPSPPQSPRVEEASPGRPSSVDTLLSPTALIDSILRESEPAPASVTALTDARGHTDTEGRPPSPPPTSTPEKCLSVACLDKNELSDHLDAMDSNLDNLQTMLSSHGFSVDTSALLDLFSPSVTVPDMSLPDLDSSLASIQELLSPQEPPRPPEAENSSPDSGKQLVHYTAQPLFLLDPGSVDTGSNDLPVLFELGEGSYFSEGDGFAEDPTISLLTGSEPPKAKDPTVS
# ELF4, sequence (Q99607 whole entry): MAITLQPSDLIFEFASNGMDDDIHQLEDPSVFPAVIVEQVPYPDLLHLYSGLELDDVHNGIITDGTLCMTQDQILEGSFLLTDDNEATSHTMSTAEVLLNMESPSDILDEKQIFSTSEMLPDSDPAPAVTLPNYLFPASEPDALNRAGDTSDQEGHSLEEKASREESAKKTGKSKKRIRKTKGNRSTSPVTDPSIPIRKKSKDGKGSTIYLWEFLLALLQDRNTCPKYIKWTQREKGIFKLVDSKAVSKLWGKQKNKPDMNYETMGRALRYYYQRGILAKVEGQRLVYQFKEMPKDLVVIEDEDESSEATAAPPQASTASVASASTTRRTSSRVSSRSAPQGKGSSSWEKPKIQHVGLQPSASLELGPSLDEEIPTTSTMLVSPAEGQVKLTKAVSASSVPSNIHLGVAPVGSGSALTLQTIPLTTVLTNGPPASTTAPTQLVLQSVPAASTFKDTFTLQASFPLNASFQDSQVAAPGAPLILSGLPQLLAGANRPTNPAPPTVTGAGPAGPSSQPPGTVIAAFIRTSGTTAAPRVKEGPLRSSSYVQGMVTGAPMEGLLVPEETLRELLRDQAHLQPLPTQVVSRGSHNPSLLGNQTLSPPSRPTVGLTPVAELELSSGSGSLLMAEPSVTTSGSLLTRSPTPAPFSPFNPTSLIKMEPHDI
Sequence,binding signal [1],binding signal [2],binding signal [3],binding signal [4],binding signal [5],binding signal [6],binding signal [7],binding signal [8],binding signal [9],binding signal [10],binding signal [11],binding signal [12],binding signal [13],binding signal [14],binding signal [15],binding signal [16],binding signal [17],binding signal [18]
AAGCTG,"1.14 fold enrichment (6-mer frequency, TF over GST control)","1.08 fold enrichment (6-mer frequency, TF over GST control)","1.25 fold enrichment (6-mer frequency, TF over GST control)","1.08 fold enrichment (6-mer frequency, TF over GST control)","1.08 fold enrichment (6-mer frequency, TF over GST control)","1.19 fold enrichment (6-mer frequency, TF over GST control)","1.17 fold enrichment (6-mer frequency, TF over GST control)","1.28 fold enrichment (6-mer frequency, TF over GST control)","1.59 fold enrichment (6-mer frequency, TF over GST control)","1.12 fold enrichment (6-mer frequency, TF over GST control)","1.18 fold enrichment (6-mer frequency, TF over GST control)","1.05 fold enrichment (6-mer frequency, TF over GST control)","1.13 fold enrichment (6-mer frequency, TF over GST control)","1.18 fold enrichment (6-mer frequency, TF over GST control)","1.11 fold enrichment (6-mer frequency, TF over GST control)","1.24 fold enrichment (6-mer frequency, TF over GST control)","1.08 fold enrichment (6-mer frequency, TF over GST control)",–
TGTGGA,–,"1.04 fold enrichment (6-mer frequency, TF over GST control)","1.13 fold enrichment (6-mer frequency, TF over GST control)","1.11 fold enrichment (6-mer frequency, TF over GST control)","1.06 fold enrichment (6-mer frequency, TF over GST control)","1.15 fold enrichment (6-mer frequency, TF over GST control)","1.13 fold enrichment (6-mer frequency, TF over GST control)","1 fold enrichment (6-mer frequency, TF over GST control)","1.06 fold enrichment (6-mer frequency, TF over GST control)","1.03 fold enrichment (6-mer frequency, TF over GST control)","1.15 fold enrichment (6-mer frequency, TF over GST control)","1.17 fold enrichment (6-mer frequency, TF over GST control)","1.02 fold enrichment (6-mer frequency, TF over GST control)",–,"1.02 fold enrichment (6-mer frequency, TF over GST control)","1.02 fold enrichment (6-mer frequency, TF over GST control)","1.07 fold enrichment (6-mer frequency, TF over GST control)","1.1 fold enrichment (6-mer frequency, TF over GST control)"
